Hits are enriched below; roughly 10% of the tested compounds scored in any of these assays.
MmCpn inh: inhibitors of Methanococcus maripaludis chaperonin TRiC (MmCpn); purified Mm-Cpn ATPase, ADP Transcreener TR-FRET; Potency, µM (top dose mostly 76.9 µM), inactives show at the highest dose activity, negative = inhibition, usual class: inhibitors; 330,000 compounds, 0.031% hits; AID 504842; also: potency is read from the fitted curve at half-maximal effect; nearly all actives have a fitted effect of over 80% in size
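Reaction buffer contained 30 mM Tris pH 7.4, 100 mM KCl, 5 mM MgCl2 and 1 mM DTT. Mm-CPN (25 nM final) hydrolysed 10 uM ATP over 30 min at 37°C; ADP was read by HTRF.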
CCT chaperon mod: cytosolic chaperonin activity modulation | purified chaperonin ATPase assay, HTRF ADP detection, 30 min | activity change, % (concentration not given with the values), hits read low | 360,000 compounds, 0.3% hits | AID 651819; in the data active = activity change below about -30%
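ATPase activity: ADP formed was measured by HTRF Transcreener (665/615 nm ratio) after 30 min at 37 deg C with 10 uM ATP. Compounds screened at one 76 uM concentration against 40 or 20 nM TRiC in Tris pH 7.4/KCl/MgCl2/DTT buffer.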
VDR inh: vitamin D3 receptor (human) inhibition. P11473. VDR-SRC2-3 peptide fluorescence polarization, 2 h. Potency, µM, without a hit: max response, negative = inhibition, usual class: inhibitors. 400,000 compounds, 0.93% hits. AID 504847; also: potency is read from the fitted curve at half-maximal effect
Target sequence (P11473 whole entry, looked up): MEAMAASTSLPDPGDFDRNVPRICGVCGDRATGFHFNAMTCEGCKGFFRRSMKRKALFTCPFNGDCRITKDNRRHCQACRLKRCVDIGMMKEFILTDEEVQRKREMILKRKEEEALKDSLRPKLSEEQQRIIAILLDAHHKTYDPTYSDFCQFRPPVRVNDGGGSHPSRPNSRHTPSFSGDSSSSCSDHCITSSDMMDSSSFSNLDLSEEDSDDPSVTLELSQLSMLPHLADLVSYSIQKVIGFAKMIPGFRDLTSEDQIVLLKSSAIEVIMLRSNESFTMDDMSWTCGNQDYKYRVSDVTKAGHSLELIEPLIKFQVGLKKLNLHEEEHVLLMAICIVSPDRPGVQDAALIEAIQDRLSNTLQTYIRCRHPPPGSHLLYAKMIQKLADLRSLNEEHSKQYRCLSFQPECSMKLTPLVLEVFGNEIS
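Measured by FP: displacement of SRC2-3 coactivator peptide from VDR by library compounds, following a two-hour ambient incubation.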
G9a inh: blocks human histone lysine methyltransferase G9a | 350,000 compounds, 8.8% hits | G9a H3K9 monomethylation, AlphaScreen, 2 h | Q96KQ7 | AID 504332 | Potency, µM (highest dose often 102 µM), for inactives: at the highest dose activity, negative = inhibition, hits mostly inhibitors; also: potency is read from the fitted curve at half-maximal effect; nearly all actives have a fitted effect of over 75% in size
Target sequence (Q96KQ7 913-1193 limits assumed): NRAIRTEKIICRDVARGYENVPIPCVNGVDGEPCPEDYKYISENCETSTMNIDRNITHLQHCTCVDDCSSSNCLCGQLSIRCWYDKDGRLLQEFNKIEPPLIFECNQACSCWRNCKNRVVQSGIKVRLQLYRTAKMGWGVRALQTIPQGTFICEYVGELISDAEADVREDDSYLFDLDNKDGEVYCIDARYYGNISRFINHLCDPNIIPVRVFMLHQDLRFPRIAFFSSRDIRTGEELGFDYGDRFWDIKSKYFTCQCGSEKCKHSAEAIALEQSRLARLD
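Quantitative HTS format: methyltransferase activity on a biotin-tagged H3K9 peptide is measured by AlphaScreen, using a rabbit anti-monomethyl-H3K9 antibody with streptavidin donor and anti-IgG acceptor beads. Final levels are 20 nM enzyme, 500 nM peptide, 20 uM SAM; 2 h RT.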
PLK1 PBD block: blocks phosphopeptide binding to human PLK1 polo-box domain; P53350; Potency, µM, for the others: max response, negative = inhibition, usual class: inhibitors; 360,000 compounds, 2.8% hits; Plk1 PBD binding of FITC phosphopeptide, fluorescence polarization; also: potency is read from the fitted curve at half-maximal effect; series mostly up to about 57 µM; nearly all actives have a fitted effect of over 65% in size
Sfp PPTase inh: inhibitors of Bacillus subtilis Sfp phosphopantetheinyl transferase. Q9F4F7. Biochemical Sfp PPTase activity, qHTS. Potency, µM, without a hit: largest response in the series, negative = inhibition, most hits filed as inhibitors. 310,000 compounds, 3.5% hits. AID 1490;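 also: the enzyme is Sfp with the accession as filed and its product quenches rhodamine fluorescence; potency is read from the fitted curve at half-maximal effect; 0% = enzyme reaction without inhibitor and -100% = no enzyme wells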
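After 15 min at room temperature with compound, 15 nM Sfp received 5 uM rhodamine-CoA plus 12.5 uM BHQ-2-ybbR (50 mM Hepes pH 7.6, 10 mM MgCl2). Rate came from the fluorescence difference over 30 min, ex 525/em 598 nm.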
The depositor's hits bear a star; ? = inconclusive; / = no result shown; ! = not active in a repeat; [ ] = remark or other dose. Unless noted, calls follow the shape of the dose curve; as a rule, active = well fitted curve in the direction sought with a large enough effect; inconclusive = small, poorly fitted or top-dose-only effect, or another doubt; inactive = no such curve, though single readings can be large; an effect the other way counts as inactive or inconclusive. Unless noted, % is scaled to controls: 0 for no effect and ±100 for the full control effect.

SMILES	MmCpn inh	CCT chaperon mod	VDR inh	G9a inh	PLK1 PBD block	Sfp PPTase inh
O=C(Nc1ccccc1)N1CC[C@@]2(CCCN(C(=O)Oc3ccccc3)C2)C1	/	/	-2%	-1%[12.7 µM]	/	-2%
CN[C@@H](C)[C@H](O)c1ccccc1	/	/	/	0.045µM*	/	/
Cn1c(O)c(C=Nc2ccccc2-c2ccccc2)c(=O)n(C)c1=O	1%	0	5%	15%	-5%	10%
C=CC[N+]1(C)CCC23c4c5ccc(O)c4O[C@H]2C(=O)CC[C@@]3(O)C1C5 (some centres not stated)	/	/	4%	31%[59 µM]	/	56µM*
CCCCn1c(=O)c(C(=O)NCc2ccco2)c(O)c2ccccc21	-4%	-2	6%	-27%	-7%	3%
Cc1nnc(NC(=O)c2cccn(Cc3ccccc3F)c2=O)s1	/	/	3%	?	/	/
CN(Cc1ccccc1)C(=O)CN1CCCC1=O	-1%	0	10%	77%	-4%	14%
OC1(c2ccc(Cl)cc2)CCN(Cc2c[nH]c3ccccc23)CC1	/	0	15%	30%[59 µM]	-13%	13%
CC(Nc1cc(C)cc(C)c1)=[N+](C)CCNS(=O)(=O)c1ccc(Cl)cc1	2%	0	-4%	8.9µM*	-14%	-6%
CC(C)CNC(=O)c1c(N)n(Cc2ccco2)c2nc3ccccc3nc12	-1%	-1	-28%	45µM*	-26%	32µM*
C[C@H](NC(=O)[C@@H](N)Cc1ccc(O)cc1)C(=O)NCC(=O)N(C)[C@@H](Cc1ccccc1)C(=O)NCCO	/	/	-2%	35%[59 µM]	/	5%
C[N+]1(C)CCc2cc3c(cc2[C@H]1[C@@H]1OC(=O)c2c1ccc1c2OCO1)OCO3	-1%	1	-1%	22µM*!	-2%	16%
CN1C(=O)N(C)C(=O)C2(Cc3cc(NC(=O)c4ccccc4)ccc3N3CCCC32)C1=O (configuration not stated)	0%	0	14%	32µM*	-10%	-3%
CCCCCC1CC(CC#CCN2CCOCC2)C(=O)O1 (configuration not stated)	-1%	1	-14%	8.9µM*	-7%	-5%
C#CCOc1cc(C2C3=C(COC3=O)Nc3cc4c(cc32)OCO4)ccc1OC (configuration not stated)	-5%	-2	0%	7%	-12%	25%
Cc1c(C=C2C(=O)NC(=O)NC2=O)c(=O)n(-c2ccccc2)n1C	3%	-1	4%	?	?	3%
CCCCC/C=C\C/C=C\C/C=C\C/C=C\CCCC(=O)NCCO	/	/	71µM*!	34%[59 µM]	/	45µM*!
Cc1ccc(Cn2cccc(C(=O)Nc3ccc4c(c3)OCCO4)c2=O)cc1	/	/	21%	-21%[59 µM]	/	/
CCOC(=O)c1c(C)[nH]c(C)c1S(=O)(=O)NCC(=O)N1CCN(c2cc(Cl)ccc2C)CC1	/	/	9%	?	/	/
O=C1C=CC[C@@H]2[C@H]3CCCN4CCC[C@@H](CN12)[C@@H]34	/	/	-8%	/	/	-7%
COc1ccc(N2CCN(c3ncnc4c3nc3n4CCCCC3)CC2)cc1	/	/	-18%	11µM*	/	/
CCCCCCCCCCCCCC(=O)OC1C(C)[C@@]2(O)C(C=C(CO)C[C@]3(O)C(=O)C(C)=C[C@H]23)[C@@H]2C(C)(C)[C@]12OC(C)=O (some centres not stated)	/	/	-5%	-31%[2.33 µM]	/	2%
CN1C(=O)C(=Cc2sc(=O)n(-c3ccccc3)c2N(C)C)C(=O)N(C)C1=O	0%	-1	-25%	?	23%	2%
CCCCC[C@@H](/C=C/C=C\CCCCCCCCCC(=O)O)OO	/	/	-12%	/	/	2%
CCCCCCCSc1cc(OC)c(CCN(C)C)cc1OC	-1%	0	-4%	?	-6%	14µM*
SMILES	MmCpn inh	CCT chaperon mod	VDR inh	G9a inh	PLK1 PBD block	Sfp PPTase inh
COc1ccccc1CN1CCCC2(CCN(C(=O)Oc3ccccc3)CC2)C1	/	/	8%	-5%[12.7 µM]	/	16%
COc1ccc(/C=C/C(=O)NC(=S)N2C[C@H]3C[C@H](C2)c2cccc(=O)n2C3)cc1	1%	2	17%	?	-3%	6%
COC(=O)OCC12CCC(O1)C1(C)C(=O)OCC21 (configuration not stated)	-1%	-7	?	7%[59 µM]	24µM*	13%
COc1cc2c(cc1/C=C/[N+](=O)[O-])OCO2	0%	1	25µM*	?	?	-21%
C=CCN1C(=O)/C(=C\c2ccc(N3CCOCC3)o2)C(=O)NC1=S	-2%	0	-20%	8.9µM*	75%	56µM*
O=C(CN1CCCC1)Nc1ccc(Cl)cc1C(=O)c1ccccc1	-6%	1	-11%	6.3µM*	-10%	?
Cc1ccc(-c2csc(NC(CO)c3nc4ccccc4n3CCOCCO)n2)cc1 (configuration not stated)	/	0	-12%	/	21µM*	/
CC(=O)CC(c1ccccc1)c1c(O)c2cccc(O)c2oc1=O (configuration not stated)	/	/	3%	/	/	-8%
O=[N+]([O-])c1cccc(CN2CCN(Cc3ccc(Cl)cc3)CC2)c1	0%	0	1%	3.5µM*	-16%	?
CCOC(=O)c1ccc(-n2c(N)c(C(=O)NCC3CCCO3)sc2=S)cc1 (configuration not stated)	0%	-2	?	10µM*	12µM*	32µM*
CCCCCCCCCCCCC/C=C/[C@@H](O)[C@@H](N)COP(=O)([O-])OCC[N+](C)(C)C	/	/	3%	/	/	?
[Hg+][c]1ccccc1	/	/	13µM*	?	/	0.22µM*
CCON=O	/	/	0%	8%[12.7 µM]	/	-2%
CC(C)C[C@H]1C(=O)N2CCC[C@@H]2[C@]2(O)O[C@](NC(=O)[C@H]3C=C4c5cccc6[nH]c(Br)c(c56)C[C@H]4N(C)C3)(C(C)C)C(=O)N12	/	/	-13%	?	/	-11%
CCN(CC)CCO[C@H]1CC[C@@]2(C)C(=CC[C@@H]3[C@H]2CC[C@]2(C)C(=O)CC[C@H]32)C1	/	/	1%	-2%[12.7 µM]	/	10%
CCn1c(C)[n+](CC(O)COCC2CC=CCC2)c2ccccc21 (configuration not stated)	1%	3	18%	10µM*	-1%	-1%
Cc1ccc(OCC(=O)N2CCN(CCc3ccncc3)CC2)cc1C	/	/	8%	-5%[59 µM]	/	/
O=C1NC(=O)C(=Cc2ccc(-c3ccc(F)cc3O)o2)C(=O)N1	-2%	0	28µM*	7.1µM*	1.2µM*	50µM*
O=C1NC(=O)N(c2cccc(F)c2)C(=O)/C1=C/c1ccc(N2CCOCC2)cc1	0%	1	-27%	/	12µM*	32µM*
Cc1cccc(N2C(=O)/C(=C/c3ccc(CN(CCC#N)S(C)(=O)=O)o3)C(=O)NC2=S)c1	-3%	-1	?	?	7.5µM*	13µM*
Cn1cc(C(=O)OCC(=O)Nc2ccccc2)c2ccccc21	1%	1	5%	-5%[0.501 µM]	-3%	/
CCOC(=O)[C@]12Cc3cc(N(C)C)ccc3[C@H]1N(Cc1ccccc1)C(=O)c1ccccc12	/	-1	-5%	/	-17%	/
COc1ccc(CCNCc2c(OC)ccc3ccccc23)cc1	1%	3	-17%	14µM*	-1%	-11%

High-throughput results: PubChem BioAssay, National Center for Advancing Translational Sciences (NCATS)
